# Source: PubChem BioAssay
# Cycloheximide cs: Cycloheximide Counterscreen for Small Molecule Inhibitors of Shiga Toxin | cell reporter, cycloheximide protein synthesis inhibition counterscreen | max response, % | 12% of 300,000 active; in the data active means max response mostly above about 13%, no sharp cut-off; inactive means mostly below about 14%; further: read at 38.3 µM for the half of the compounds with a filed dose
# Pf growth 96h: Primary qHTS for delayed death inhibitors of the malarial parasite plastid, 96 hour incubation; AID 504834, 2011; Potency, µM (top dose mostly 28.7 µM), most hits filed as inhibitors; P. falciparum luciferase reporter growth, 96 h; 6.9% of 320,000 active
#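 Compounds incubated with erythrocytes infected by luciferase-expressing P. falciparum (2% hematocrit, 0.05% parasitemia final) for 96 hours, 37 C in 5% CO2. Growth inhibition scored as decreased luciferase luminescence.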
# Shiga toxin inh: A qHTS for Small Molecule Inhibitors of Shiga Toxin; 9.2% of 290,000 active; inhibition, % at 38.7 µM; Vero cells, Shiga toxin protein synthesis inhibition reporter; AID 2315, 2010; in the data active means inhibition mostly above about 28%, no sharp cut-off; inactive means mostly below about 43%
# Sm TGR block: qHTS Assay for the Inhibitors of Schistosoma Mansoni Peroxiredoxins; purified TGR, DTNB reduction, TNB absorbance 405 nm; Potency, µM (doses to about 114 µM), most hits filed as inhibitors; Schistosoma mansoni thioredoxin glutathione reductase (TGR), Q962Y6; 3% of 360,000 active; further: nearly all actives have a fitted effect of over 60% in size
#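 Kinetic colorimetric format: TGR-catalysed, NADPH-driven DTNB reduction monitored via TNB absorbance. Enzyme dispensed at 20 nM; compound exposure 15 min at room temperature before reaction start.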
# Pf growth 48h: Primary qHTS for delayed death inhibitors of the malarial parasite plastid, 48 hour incubation. P. falciparum luciferase growth in erythrocytes, 48 h. Potency, µM (series often up to 28.7 µM), most hits filed as inhibitors. 5.9% of 310,000 active
#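 Cell-based growth assay: transgenic P. falciparum expressing firefly luciferase, cultured in red cells within RPMI 1640 containing 0.5% w/v Albumax, 24 mM bicarbonate and gentamycin. A drop in luciferase activity indicates inhibition.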
# NS1 function inh: qHTS Assay for Inhibitors of Influenza NS1 Protein Function | 0.4% of 270,000 active | AID 2326, 2010 | Potency, µM (doses to about 46.1 µM); calls by dose curve; further: actives are rising curves; nearly all actives have a fitted effect of over 50% in size
#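 A cell-based growth assay was used: compounds that relieve NS1-induced slow growth of budding yeast raise OD600. Assay medium was yeast nitrogen base with ammonium sulphate and -URA supplement, pH 6.0, with 2% galactose.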
# A number is an active result; - = inactive; ? = inconclusive; . = no result shown; + = active, no number; [ ] = another dose, or the depositor's remark. A selection: hits, their analogues and other compounds. The true share with any hit is near 21%. Unless noted, the call rests on the fitted dose curve; in most records, active means well fitted curve in the direction sought with a large enough effect; inconclusive means small, poorly fitted or top-dose-only effect, or another doubt; inactive means no such curve, though single readings can be large; an effect the other way counts as inactive or inconclusive.
SMILES,Cycloheximide cs,Pf growth 96h,Shiga toxin inh,Sm TGR block,Pf growth 48h,NS1 function inh
CCOc1ccc(NS(=O)(=O)c2ccc3c(c2)CCN3C(C)=O)cc1,-,?,-,-,-,-
O=C(NC1CCN(S(=O)(=O)c2ccccc2)CC1)c1cccc(F)c1,-,?,-,-,-,-
Nc1nc(-c2ccc3ccccc3c2)cs1,43,?,86,-,-,.
CCOc1ncccc1C(=O)NNC(=O)c1ccccc1-n1cccc1,-,-,-,-,-,-
NC(=O)c1oc2ccccc2c1NC(=O)c1ccc([N+](=O)[O-])o1,-,-,28,-,9.3µM,-
O=C(COC(=O)c1ccccc1Nc1cccc(C(F)(F)F)c1)NCc1ccco1,17,-,-,-,-,-
CC(C)(C)OC(=O)NC(Cc1ccccc1)C(=O)NC1COC2CC(n3cc(F)c(=O)[nH]c3=O)OC12 (stereo not drawn),-,.,-,.,.,.
N#CC(C#N)=C1C=CC=CN1/C(=C\c1ccccc1Cl)C(=O)c1ccccc1,-,-,-,0.282µM,-,-
OC[C@H]1O[C@@H](n2cnc3c(Nc4ccccc4)ncnc32)[C@H](O)[C@H]1O,.,.,.,.,.,-
COc1ccc(-c2csc(N)n2)cc1,37,-,58,-,-,-
CCCCCCNC(=O)N[C@H](C(=O)NCCC[C@H]1CN2C(=NC[C@H]2C)N1CCC(c1ccccc1)c1ccccc1)C(C)O (stereo partly drawn),-,2.9µM,-,0.5µM,9.3µM,-
CC(Sc1nc2cc([N+](=O)[O-])ccc2n1-c1ccc(F)cc1)C(=O)NCc1ccc2c(c1)OCO2 (stereo not drawn),-,1.65µM,-,-,?,?
COc1ccc(N2CCC(CNC(=S)Nc3cc(C)ccc3C)C2)cc1 (stereo not drawn),-,?,-,-,?,-
O=C(O)c1ccccc1Nc1ccnc(C(F)(F)F)c1,-,-,-,-,-[0.00184 µM],-
O=C(Nc1ccc(Cl)cc1)Nn1cnc2ccccc2c1=O,24,-,48,-,-,-
Cc1cccc(NC(=O)Cn2cc(C(=O)C3CCCCC3)c3ccccc32)c1,.,.,.,-,.,.
CC(=O)Nc1ncc(Cc2cccc(Cl)c2Cl)s1,-,-,-,.,-,-
COc1cc(C(=O)O/N=C(\N)c2ccncc2)cc(OC)c1OC,-,?,-,-,9.3µM,-
Cc1ccc(CN2CCNC(=O)C2CC(=O)N(C)CCc2cnn(C)c2)cc1 (stereo not drawn),-,-,-,-,-,-
N/C(=N\OC(=O)C(c1ccccc1)c1ccccc1)c1ccncc1,-,?,-,-,2.9µM,-
CCC(=O)c1ccc(OC(C)C(=O)NC2(C#N)CCCCC2)cc1 (stereo not drawn),-,-[5.75 µM],-,-,-,.
Cc1ccc(NC(=O)c2ccc(NC(=O)N3CCSc4ncccc43)cc2)c(Cl)c1,.,.,.,-,.,.
CCN(CC)CCNC(=O)CS(=O)Cc1nc(-c2ccc(Cl)cc2)oc1C (stereo not drawn),-,-,-,-,-,-
Cc1ccccc1COC(=O)c1ccc(-c2nnn(Cc3ccccc3F)n2)cc1,.,.,.,-,.,.
N#Cc1ccc(OCC(=O)Nc2nc(-c3cccnc3)cs2)cc1,.,?,.,-,12µM,.
SMILES,Cycloheximide cs,Pf growth 96h,Shiga toxin inh,Sm TGR block,Pf growth 48h,NS1 function inh
COc1ccc(C(CCN2CCCC2)c2c(O)cc(OC)cc2OC)cc1 (stereo not drawn),-,2.94µM,-,?,?,?
COc1ccc(N2CCC(CNC(=S)Nc3cc(C)cc(C)c3)C2)cc1 (stereo not drawn),-,?,-,-,9.3µM,-
Cc1ccccc1-c1nc(CS(=O)CC(=O)NCCCN(C)c2ccccc2)c(C)o1 (stereo not drawn),-,-,-,-,-,-
O=C(O)c1ccccc1Nc1ccccc1,.,-,.,-,-,-
O=C(NCCc1ccccc1)c1nc2nc(-c3cccs3)cc(C(F)(F)F)n2n1,41.1,?,+,-,-,-
COc1cccc(Nc2ccc(C(=O)O)cc2[N+](=O)[O-])c1,-,-,-,-,-,-
CC1=C(/C=C/C(C)=C/C=C/C(C)=C/C(=O)O)C(C)(C)CCC1,-,-,-,35µM,?,-
